Bioassay records: PubChem BioAssay, National Center for Advancing Translational Sciences (NCATS)
Shown are actives, neighbours in structure and some others; about 19% of the full set was active somewhere.
DT40 TDP1 no CPT – qHTS for Inhibitors of human tyrosyl-DNA phosphodiesterase 1 (TDP1): qHTS in cells in absence of CPT | DT40 Tdp1-/- hTDP1 cells, no CPT, ATP luminescence, 48 h | Potency, µM (series often up to 46.2 µM), inactives show at the highest dose activity change, negative = growth inhibition, hits mostly inhibitors | hit rate 15% among 420,000; also: potency is read from the fitted curve at half-maximal effect; nearly all actives have a fitted effect of over 55% in size
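DT40 Tdp1-/-;hTDP1 cells, no CPT (DMSO vehicle only), 400 cells/well; compounds pin-transferred; ≥48 hr, 37 °C; CellTiter-Glo 30 min RT dark, luminescence read.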
IL1B secr inh – qHTS for Inhibitors of Inflammasome Signaling: IL-1-beta AlphaLISA Primary Screen; hit rate 4.7% among 360,000; AID 743279, 2014; activity change, % at 57.5 µM; THP-1 LPS/ATP IL-1B secretion, AlphaLISA, 16 h; stronger effect = lower value; in the data active = activity change below about -50%; inconclusive = mostly about -30% to -49%
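Secreted IL-1B measured by AlphaLISA bead assay after 16 h compound exposure of THP-1 cells; compounds (final up to 57.5 uM) added 1 h before LPS (250 ng/mL) and ATP (1.25 mM) stimulation; lower signal means less secretion.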
HT1080 IDH1KD tx – qHTS for induction of synthetic lethality in tumor cells producing 2HG: qHTS for the HT-1080-IDH1KD cell line. HT-1080 IDH1 knockdown viability, ATP luminescence, 48 h. Potency, µM (highest dose often 46.1 µM), without a hit: at the highest dose activity, negative = toxicity, most hits filed as cytotoxic. hit rate 2% among 360,000;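 also: potency is read from the fitted curve at half-maximal effect; 0% = DMSO wells and -100% = cell-free medium wells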
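IDH1KD HT-1080 cells, 750/well, RPMI + 5% FBS; compound pinned after 2 h settling; 48 h, 37 °C; CellTiter-Glo luminescence; % activity normalised to DMSO and no-cell wells; curves fitted, classed by r2 and efficacy.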
DT40 TDP1 CPT – qHTS for Inhibitors of human tyrosyl-DNA phosphodiesterase 1 (TDP1): qHTS in cells in presence of CPT; Potency, µM (highest dose often 46.2 µM), for the others: at the top dose activity change, negative = growth inhibition, hits mostly inhibitors; hit rate 12% among 420,000; AID 686979, 2013; chicken DT40 Tdp1-/-;hTDP1 cells + 20 nM CPT, ATP luminescence, 48 h; also: potency is read from the fitted curve at half-maximal effect; nearly all actives have a fitted effect of over 55% in size
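Cell growth measured by CellTiter-Glo luminescence after a minimum 48 h, 37 C compound exposure with 20 nM CPT in Tdp1-knockout DT40 cells stably expressing hTDP1, seeded 400/well; qHTS titration format.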
HT1080NT lethal – qHTS for induction of synthetic lethality in tumor cells producing 2HG: qHTS for the HT-1080-NT fibrosarcoma cell line; HT-1080-NT fibrosarcoma viability, CellTiter-Glo ATP luminescence, 48 h; Potency, µM (highest dose often 46.1 µM), for the others: top-dose activity, negative = less viability, most hits filed as cytotoxic; hit rate 1.6% among 360,000; AID 686970, 2013;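 also: NT is the 2HG producing partner of a matched IDH1 knockdown line; potency is read from the fitted curve at half-maximal effect; 0% = DMSO-treated cells and -100% = media-only wells without cells; nearly all actives have a fitted effect of over 55% in size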
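HT-1080-NT fibrosarcoma cells (2HG-overproducing), 750 cells/well in RPMI with 5% FBS, dosed after 2 h and incubated 48 h at 37C. CellTiter-Glo luminescence normalized to DMSO and no-cell wells; concentration-response curves fitted and classed.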
Numbers without * were called inactive; ? = inconclusive; . = no result shown. Unless noted, calls follow the shape of the dose curve; as a rule, active = well fitted curve in the direction sought with a large enough effect; inconclusive = small, poorly fitted or top-dose-only effect, or another doubt; inactive = no such curve, though single readings can be large; an effect the other way counts as inactive or inconclusive. Unless noted, % is scaled to controls: 0 for no effect and ±100 for the full control effect.

SMILES	DT40 TDP1 no CPT	IL1B secr inh	HT1080 IDH1KD tx	DT40 TDP1 CPT	HT1080NT lethal
CC[n+]1c(/C=C/C=C/N(C(C)=O)c2ccccc2)sc2ccccc21	20.6µM*	0.0	?	?	?
O=C(Nc1cccc(Cl)c1)Nc1nnc(CSCCOc2ccc(Cl)cc2)s1	3.26µM*	-26.7	18.4µM*	3.26µM*	16.4µM*
O=C(CCN1C(=O)S/C(=C\c2cccs2)C1=O)NC1=NCCS1	-19.5%	7.8	13.8%	-3.5%	9.6%
NS(=O)(=O)c1ccc(NC(=O)c2ccc(-c3ccccc3)cc2)cc1	-6.2%	25.8	-1.7%	-8.9%	3.4%
Cc1ccccc1NC(=O)C1CCN(C(=O)c2cnn(-c3ccccc3)c2-n2cccc2)CC1	16.4µM*	.	.	?	.
Cn1cc(CN2CCCC(C(=O)c3ccc(-c4ccccc4)cc3)C2)cn1 (centres undefined)	16.4µM*	-13.3	-24.4%	-24.1%	?
O=C(O)c1cccc2cccc(-c3c4ccc(=O)c(O)c-4oc4c(O)c(O)ccc34)c12	7.31µM*	-17.5	-2.3%	10.3µM*	-0.4%
CCOC(=O)N1CCN(c2cc(=O)n(Cc3ccc(F)cc3)c(=O)[nH]2)CC1	-0.1%	6.7	5.2%	-5.1%	3.8%
CC(C)OC(=O)c1c(-c2ccc(C(C)C)cc2)csc1NC(=O)C1CCCO1 (centres undefined)	14.6µM*	16.2	-0.1%	?	-1.2%
CCN(CC)CCOCCOc1cc(C)c(Cl)c(C)c1	17.8µM*	-4.3	-6.8%	23.1µM*	?
COc1ccc(S(=O)(=O)NCc2cccnc2)cc1C(=O)N1CCCCC1	-6.3%	7.0	1.8%	5.4%	3.8%
CC(C)(C)C(=O)Nc1ccc2nc(SCC(=O)N3CCCC3)sc2c1	20.6µM*	.	.	-84.7%	.
CCOC(=O)C1=C(CN2CCN(c3ccc(Cl)cc3)CC2)NC(=O)NC1c1ccc(OC)cc1 (centres undefined)	25.9µM*	.	.	20.6µM*	.
COc1ccc(CN2CC[C@@H]3CN(C(C)=O)[C@H](c4ccccc4Br)C[C@@H]32)cc1	?	-2.8	-1.2%	?	-7.7%
COc1ccccc1N1CCN(C(=O)CNC(=O)c2ccc(Cl)cc2Cl)CC1	?	18.4	-9.3%	?	-0.2%
COc1ccccc1N(C)S(=O)(=O)c1ccc(C(=O)Nc2ccc3nc(C)sc3c2)cc1	?	7.4	-27.0%	16.4µM*	-12.2%
Cc1csc(N(C(=O)c2cccc(S(=O)(=O)N(C)C)c2)c2ccccc2)n1	?	-14.4	0.2%	14.6µM*	-14.1%
COC(=O)c1c(N2C(=O)[C@H]3[C@@H](C2=O)[C@]2(C(=O)Nc4c(C)cccc42)N2CCC[C@@H]32)sc(C)c1C	10.3µM*	-24.5	?	20.6µM*	-28.5%
Cc1c(C(=O)c2ccc(F)cc2F)c2ccccn2c1CCC#N	-0.5%	-5.3	-8.0%	-5.9%	-0.8%
COc1ccc(C(=O)c2ccc(N3CCOCC3)cc2)c(OC)c1	?	-18.3	-10.8%	?	-10.7%
CCCCc1c(C)[nH]c2nc3ccccc3n2c1=O	1.2%	-4.6	5.1%	1.3%	3.0%
COc1ccccc1Cn1[nH]nnc1=S	-15.4%	15.6	-1.7%	-3.2%	10.5%
COc1ccccc1CCC(=O)N1CCN(S(=O)(=O)c2cc(C(F)(F)F)ccc2Cl)CC1	?	2.3	4.0%	?	-1.8%
CCN(CC)S(=O)(=O)c1ccc(N2CCOCC2)c(NC(=O)c2c3c(nc4ccccc24)CCC3)c1	14.6µM*	6.4	2.2%	14.6µM*	7.1%
COc1ccc(C=O)c(-c2c(CCO)sc3ccccc23)c1	?	43.1	-0.9%	?	0.5%
SMILES	DT40 TDP1 no CPT	IL1B secr inh	HT1080 IDH1KD tx	DT40 TDP1 CPT	HT1080NT lethal
CCCCNC(=O)CCCN1C(=O)c2ccccc2Sc2ncccc21	?	.	.	-26.3%	.
COC(=O)[C@@]1(Cc2ccc(F)cc2)[C@H]2c3cc(C(=O)N(C)C)n(C)c3C[C@H]2CN1C(=O)c1ccccc1	?	-6.9	2.5%	?	2.2%
COc1ccc(Nc2c3c(nc4ccc(NC(=O)c5cc(Cl)ccc5OC)cc24)CCCC3)cc1OC	0.82µM*	.	.	1.64µM*	.
COc1ccc(-c2noc(-c3ccc(Cl)cc3)n2)cc1	-16.6%	-0.4	29.9%	-0.2%	23.8%
O=C1CC(N2CCC(O)(c3ccc(Br)cc3)CC2)C(=O)N1c1ccc(Cl)cc1 (centres undefined)	25.9µM*	0.0	-13.2%	?	-5.6%
COc1ccc(S(=O)(=O)NCc2ccc3c(c2)CCN3C(C)=O)cc1OC	?	.	.	-28.8%	.
CCOC(=O)c1nn(-c2ccc(C)c(C)c2)c(=O)c2c(N)scc12	?	1.7	-16.8%	20.6µM*	-15.5%
O=[N+]([O-])c1ccc(C(O)CN2CCN(C/C=C/c3ccccc3)CC2)cc1 (centres undefined)	29.1µM*	?	-11.1%	?	-1.2%
Cc1cc[n+](CC(=O)c2ccc(NC(=O)c3ccccc3)cc2)cc1	?	-10.0	0.4%	?	-0.8%
CCOc1ccc(NC(=O)C2CCC(CNc3c(N4CCC(C)CC4)c(=O)c3=O)CC2)cc1 (centres undefined)	5.4%	-2.6	-0.7%	-8.1%	6.0%
CCOC(=O)c1ccc(NC(=O)NCCc2ccccc2OC)cc1	14.6µM*	-7.2	7.4%	?	-8.7%
CCCN1CCN(S(=O)(=O)c2ccc(-n3cnnn3)cc2)CC1	8.1%	-2.4	13.5%	5.9%	3.1%
CCCCCCS(=O)[C@H]1CS(=O)(=O)C[C@@H]1S(=O)CCCCCC (some centres undefined)	?	-13.7	0.2%	23.1µM*	-4.2%
COc1cc(NC(=O)c2csc(N)n2)cc(C(=O)Nc2cccc(C(F)(F)F)c2)c1	2.91µM*	56.7	20.6µM*	4.61µM*	16.4µM*
Cc1cnc(C(=O)OCC(=O)NCc2cccc(Cl)c2)cn1	0.8%	-14.1	0.0%	-1.1%	-3.7%
CCN(C(=O)c1cn(CC)c(=O)c2cc(OC)c(OC)cc12)c1ccc(C)c(C)c1	?	.	.	23.1µM*	.
COc1cc(Cl)c(C)cc1NC(=O)Cc1ccc(OC)c(OC)c1	14.6µM*	-21.2	-12.2%	-28.3%	-19.3%
COc1ccc(Nc2c(-c3ccc(F)cc3)nc3nc(C)cc(C)n23)cc1	16.4µM*	-25.5	0.2%	10.3µM*	-13.9%
